The text below walks through data of PubChem BioAssay (Tox21).

Unmarked numbers belong to inactive results. Records with an inconclusive call do not appear. Where a call stands in place of a potency, no number is given. Active and inactive are the calls of the source. Calls come from the whole dose curve; as a rule, active = well fitted curve in the direction sought with a large enough effect in the repeat runs; inconclusive = weak or mixed curves; inactive = no such curve, though single readings can be large; an effect the other way counts as inactive or inconclusive.
Note: nearly all actives have a fitted effect of over 50% in size.

A short description of the first experiment: qHTS RealTime-Glo MT Cell Viability Assay in HEK293 cells - 32 hour (AID 1224868). Note: potency is the fitted concentration of half-maximal effect. Conditions: RealTime-Glo luminescence; series mostly up to 76.8 µM. The gist of the method: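 Nonlytic real-time viability readout: viable cells convert prosubstrate to NanoLuc substrate, giving luminescence proportional to live cell number. HEK293, 600 cells/well, compound added after 5 h, continuous culture at 37 C.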
(In qHTS, concentration-response curves come from the screen itself.)
As for `CC(C)c1ccc(C(=O)N=C(N)N)cc1S(C)(=O)=O`, the Potency entry was “inactive”.
Take `COc1cc(NC(C)CCCN)c2ncccc2c1` (configuration not stated): the Potency result is “inactive”.
The same measure, in the same setting: then `CC(C(=O)O)c1ccc(C(=O)c2cccs2)cc1` (configuration not stated), with “inactive”; and `CCCCCc1ccco1`, with “inactive”.
Regarding `O=C(O)CCCc1c[nH]c2ccccc12`, the Potency entry is “inactive”.
As for `CC(C)(C)NCC(O)COc1cccc2c1C[C@H](O)[C@H](O)C2` (some centres not stated), the Potency entry is “inactive”.
With `CC(C)(C(=O)c1cccnc1)c1cccnc1`, the Potency entry was “inactive”.
For `CC(=O)C(C)=O`, the Potency result was “inactive”.
As for `CCN(CC)CCNC(=O)c1cc(Cl)c(N)cc1OC`, the Potency entry was “inactive”.
Same read-out and setting: as for `O=C1OC[C@H](Cc2cccc(O)c2)[C@H]1Cc1cccc(O)c1`, the entry is “inactive”.
Still for that read-out and setting: then `CC(C)OC(=O)c1ccccc1C(=O)OC(C)C`, with “inactive”; and `C/C(C=O)=C\c1ccccc1`, with “inactive”; and `CNc1c2c(nn1C)CCCC2`, with “inactive”.
Still for that read-out and setting: then `CNS(=O)(=O)c1cc(C(=O)N2CCC(CCN3C4CCC3CC(n3c(C)nc5ccccc53)C4)(c3cccc(F)c3)CC2)c(Cl)cc1F` (configuration not stated), with 5.49 µM (active); and `O=C(O)c1cccc(Oc2ccccc2)c1`, with “inactive”; and `CC[C@@H](CO)NCCN[C@@H](CC)CO`, with “inactive”.
Regarding `CSCC[C@H](NC(=O)[C@H](Cc1c[nH]c2ccccc12)NC(=O)CCNC(=O)OC(C)(C)C)C(=O)N[C@@H](CC(=O)O)C(=O)N[C@@H](Cc1ccccc1)C(N)=O`, the Potency entry is “inactive”.
Regarding `CC(C)(C)C1(CCc2ccc(Cl)cc2)CO1` (configuration not stated), the Potency entry is “inactive”.
Turning to `Nc1c(Cl)cc(Cl)cc1[N+](=O)[O-]`, the Potency result was “inactive”.
Regarding `BrC(Br)C(Br)Br`, the Potency result was “inactive”.
The same measure, in the same setting: then `CC(=O)N[C@@H](Cc1ccc(O)cc1)C(=O)O`, with “inactive”; and `CC(CN(CCN(CC(C)OCCO)CC(C)OCCO)CC(C)OCCO)OCCO` (configuration not stated), with 23.7 µM (active).
In the case of `CC12CC3CC(C)(C1)CC(N)(C3)C2`, the Potency result was “inactive”.
`Cc1ccc(N(CCO)CCO)cc1`: the Potency result was “inactive”.
`CC(=O)OCC1=C(C(=O)O)N2C(=O)[C@@H](NC(=O)CSc3ccncc3)[C@H]2SC1`: the Potency result was “inactive”.
Regarding `CCN(CC)CCOC(=O)C(c1ccccc1)c1ccccc1`, the Potency entry was “inactive”.
As to `CN1C(CSCC(F)(F)F)Nc2cc(Cl)c(S(N)(=O)=O)cc2S1(=O)=O` (configuration not stated), the Potency was 19 µM (active).

The nature of another experiment: A CellTox Green Cytotoxicity Assay to monitor cytotoxicity in HEK293 cells - 0 hour (AID 1224869). To be noted: CellTox Green fluorescence; series mostly up to 76.8 µM. An outline of the steps:
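Homogeneous no-lysis format: HEK293 cell suspension mixed with CellTox Green reagent, seeded, incubated 5 h at 37 C/5% CO2, then dosed by pintool with compound in DMSO.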
With `CC(C)c1ccc(C(=O)N=C(N)N)cc1S(C)(=O)=O`, the Potency entry was “inactive”.
In the case of `COc1cc(NC(C)CCCN)c2ncccc2c1` (configuration not stated), the Potency entry is “inactive”.
For the compound `CC(C(=O)O)c1ccc(C(=O)c2cccs2)cc1` (configuration not stated), the Potency entry is “inactive”.
Turning to `CCCCCc1ccco1`, the Potency result is “inactive”.
Regarding `O=C(O)CCCc1c[nH]c2ccccc12`, the Potency result is “inactive”.
Turning to `CC(C)(C)NCC(O)COc1cccc2c1C[C@H](O)[C@H](O)C2` (some centres not stated), the Potency entry is “inactive”.
Still for that read-out and setting: then `Cc1cc(CCCOc2c(C)cc(-c3noc(C(F)(F)F)n3)cc2C)on1`, with “inactive”; and `CC(C)(C(=O)c1cccnc1)c1cccnc1`, with “inactive”.
On the same count and under the same terms, then `Cc1c[nH]c2ccccc12`, with “inactive”; and `CC(=O)C(C)=O`, with “inactive”.
The same measure, in the same setting: as for `CCN(CC)CCNC(=O)c1cc(Cl)c(N)cc1OC`, the entry is “inactive”.
Consider `Oc1ccc2c(c1)Cc1ccccc1-2`, for which the Potency entry was “inactive”.
Take `O=C1OC[C@H](Cc2cccc(O)c2)[C@H]1Cc1cccc(O)c1`: the Potency result was “inactive”.
As for `CNc1c2c(nn1C)CCCC2`, the Potency entry is “inactive”.
Same read-out and setting: then `CNS(=O)(=O)c1cc(C(=O)N2CCC(CCN3C4CCC3CC(n3c(C)nc5ccccc53)C4)(c3cccc(F)c3)CC2)c(Cl)cc1F` (configuration not stated), with “inactive”; and `O=C(O)c1cccc(Oc2ccccc2)c1`, with “inactive”.
In the case of `CCO[Si](C)(CCCOCC1CO1)OCC` (configuration not stated), the Potency result was “inactive”.
Still for that read-out and setting: then `CC[C@@H](CO)NCCN[C@@H](CC)CO`, with “inactive”.
As to `COc1ccc(-c2cc(=S)ss2)cc1`, the Potency entry is “inactive”.
Consider `CSCC[C@H](NC(=O)[C@H](Cc1c[nH]c2ccccc12)NC(=O)CCNC(=O)OC(C)(C)C)C(=O)N[C@@H](CC(=O)O)C(=O)N[C@@H](Cc1ccccc1)C(N)=O`, for which the Potency result is “inactive”.
Still for that read-out and setting: as for `CCCCCCC(CO)CCCC` (configuration not stated), the entry is “inactive”.
`O=C(O)c1cc(Cl)cc(Cl)c1O`: the Potency entry is “inactive”.
As for `Nc1c(Cl)cc(Cl)cc1[N+](=O)[O-]`, the Potency result is “inactive”.
Consider `BrC(Br)C(Br)Br`, for which the Potency entry was “inactive”.
Take `CC(=O)N[C@@H](Cc1ccc(O)cc1)C(=O)O`: the Potency entry is “inactive”.
The same measure, in the same setting: then `CC(CN(CCN(CC(C)OCCO)CC(C)OCCO)CC(C)OCCO)OCCO` (configuration not stated), with “inactive”.
`CCC(Cl)CC(Cl)C(Cl)C(Cl)C(Cl)C(C)Cl` (configuration not stated): the cytotoxicity was 15.1% [at 15.8 µM].
Consider `Cc1ccc(N(CCO)CCO)cc1`, for which the Potency entry was “inactive”.
As to `CC(=O)OCC1=C(C(=O)O)N2C(=O)[C@@H](NC(=O)CSc3ccncc3)[C@H]2SC1`, the Potency result was “inactive”.
Turning to `CCN(CC)CCOC(=O)C(c1ccccc1)c1ccccc1`, the Potency entry was “inactive”.
